# In PubChem BioAssay:
# Calls of active or inactive are those of the source.
# Legend:
# [1] = test system: Human papillomavirus type 1a protein E7 (residues 44-93); assay: small molecules binding HPV E7 44-93 – biochemical, small-molecule microarray, residues 44-93, 635 nm fluorescence, primary screen (AID 1108); conditions: fluorescence 635 nm, higher = more signal;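 also: E7 fragment applied at 1 µg/mL in TBST for 1 h at 4 C; score combines spot fluorescence with its signal to noise ratio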
# [2] = hepatitis C replication reporter changes, two-sided – Huh7 cells, luciferase reporter, HCV replication inhibitor project, primary screen (AID 1109); conditions: Huh7 HCV replicon luciferase reporter, 48 h; higher = more signal;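 also: huh7 hepatoma cells harbouring a luciferase neomycin HCV replicon reporter; luciferase luminescence as measure of HCV replicon replication; test concentration not given here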
# [3] = target: Left-right determination factor 2 (Homo sapiens) (UniProt O00292); assay: small molecules binding LEFTY2 protein – biochemical, small-molecule microarray, 635 nm fluorescence scan, primary screen (AID 1110); conditions: higher = more signal
# [4] = target: Calmodulin-1 (Homo sapiens) (UniProt P0DP23); assay: small molecules binding calmodulin-1 with EGTA – biochemical, small-molecule microarray, Cy5-labelled CALM1, profiling panel (AID 1111); conditions: Cy5-CALM1 binding fluorescence, higher = more signal;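 also: labelled calmodulin applied in Tris saline Tween buffer holding calcium plus EGTA and DTT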
# [5] = target: Calmodulin-1 (Homo sapiens) (UniProt P0DP23); assay: small molecules binding Ca-loaded calmodulin-1 – biochemical, small-molecule microarray, Cy5-labelled CALM1, plus calcium, artefact control for SMM control-protein annotation, profiling panel (AID 1112); conditions: Cy5-CALM1 binding fluorescence, higher = more signal;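 also: score merges spot fluorescence with signal to noise from triplicate slides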
# [6] = probe aWnt5a binding to arrayed compounds – biochemical, biotinylated probe, 635/667 nm fluorescence, primary screen (AID 1113); conditions: higher = more signal; small-molecule microarray, probe aWnt5a, fluorescence unless noted;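 also: score merges 667 nm fluorescence intensity with signal-to-noise per printed feature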
# [7] = probe aShh binding to arrayed compounds – biochemical, biotinylated probe, 635/667 nm fluorescence, primary screen (AID 1114); conditions: higher = more signal; small-molecule microarray, probe aShh, fluorescence unless noted;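 also: probe is biotin-labelled aShh protein from a stem cell growth factor screen; measures binding of labelled protein to compounds printed on the slide; score merges feature fluorescence at 667 nm with signal-to-noise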
# [8] = probe aNog binding to arrayed compounds – biochemical, biotinylated probe, 635/667 nm fluorescence, primary screen (AID 1115); conditions: higher = more signal; small-molecule microarray, probe aNog, fluorescence unless noted;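 also: probe is biotinylated aNog protein used at 0.15 µg/mL for 1 h at 4 C; z-score combines 667 nm fluorescence of each spot with its signal to noise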
# [9] = target: Torsin-1A-interacting protein 1 (Homo sapiens) (UniProt Q5JTV8); assay: compound microarray binding of lysate hLAP1 – cell lysate, small-molecule microarray, COS7 lysate, 635/667 nm fluorescence, primary screen (AID 1116); conditions: 635 nm fluorescence, higher = more signal
# [10] = target: Alpha-bungarotoxin (Bungarus multicinctus) (UniProt P60615); assay: compounds binding labelled alpha-BTX control protein – biochemical, small-molecule microarray, Alexa647 label, 635/667 nm fluorescence, artefact control for SMM control protein annotation, profiling panel (AID 1117); conditions: alpha-BTX-A647 binding fluorescence, higher = more signal
# Albumin (Bos taurus) = Albumin (Bos taurus) (UniProt P02769); assay: compounds binding labelled BSA control protein – biochemical, small-molecule microarray, Alexa647 label, 635/667 nm fluorescence, artefact control for SMM control protein annotation, profiling panel (AID 1118); conditions: BSA-A647 binding, fluorescence 635 nm, higher = more signal;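 also: score merges 667 nm emission intensity and signal-to-noise per printed compound spot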
# [11] = probe aXIP binding to arrayed compounds – biochemical, NeuroSMM set, 635/667 nm fluorescence, primary screen (AID 1119); conditions: small-molecule microarray; higher = more signal, called active from +8 up or from −8 down unless noted;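 also: probe is the protein aXip251-270 applied at 1 µg/mL to compound-printed slides; binding of probe to printed compounds measured as 667 nm fluorescence plus signal to noise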
# [12] = probe aNOTCH3 binding on compound microarray – biochemical, small-molecule microarray, 635/667 nm fluorescence, primary screen (AID 1120); conditions: higher = more signal; small-molecule microarray, probe aNOTCH3, fluorescence unless noted;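 also: probe is a biotin-tagged antibody raised against NOTCH3 rather than NOTCH3 protein; score merges spot fluorescence near 667 nm with spot signal to noise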
# [13] = probe aNOTCH2 binding on compound microarray – biochemical, small-molecule microarray, 635/667 nm fluorescence, primary screen (AID 1121); conditions: higher = more signal; small-molecule microarray, probe aNOTCH2, fluorescence unless noted;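 also: score merges feature fluorescence read at 667 nm with its signal to noise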
# [14] = target: Carbonic anhydrase 2 (Homo sapiens) (UniProt P00918); assay: compounds binding carbonic anhydrase 2 – biochemical, small-molecule microarray, Alexa647-labelled CAII, profiling panel (AID 1122); conditions: CAII-A647 binding fluorescence, higher = more signal
# [15] = COS7 lysate on small-molecule microarray, probe aHis, 635 nm (AID 1123); conditions: higher = more signal; small-molecule microarray, COS7 cell lysate, probe aHis, fluorescence unless noted;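 also: z-score combines 667nm fluorescence intensity with signal-to-noise per printed compound spot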
# [16] = probe aLAP1 signal on lysate-treated microarray – cell lysate, small-molecule microarray, COS7 lysate, primary screen (AID 1124); conditions: higher = more signal; small-molecule microarray, COS7 cell lysate, probe aLAP1, fluorescence unless noted;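 also: lysate comes from COS7 cells expressing LAP1 and is applied at 0.3 µg/mL; score merges spot fluorescence near 667 nm with signal-to-noise over triplicate slides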
# Sam68 (KHDRBS1) = assay: compounds binding KHDRBS1 protein – biochemical, small-molecule microarray, 635 nm fluorescence, primary screen (AID 1125); conditions: higher = more signal;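 also: score merges 667 nm channel intensity with signal to noise over triplicate slides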
# [17] = test system: Chordin-like protein 2 (CHRDL2); assay: compounds binding chordin-like 2 – biochemical, small-molecule microarray, 635 nm fluorescence, primary screen (AID 1126); conditions: fluorescence 635 nm, higher = more signal;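 also: printed compound slides probed with Chrdl2 protein at 4 µg/mL for 1 h at 4 C; score merges 667 nm emission intensity with signal to noise over three replicate slides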
# [18] = target: Concanavalin-A (Canavalia ensiformis) (UniProt P02866); assay: compounds binding concanavalin A lectin – biochemical, small-molecule microarray, Alexa647 label, 635 nm, artefact control for SMM control protein annotation, primary screen (AID 1127); conditions: ConA-A647 binding fluorescence, higher = more signal;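 also: z combines 667 nm emission intensity with signal-to-noise across three replicate slides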
# Chain of Concanavalin-A (Canavalia ensiformis) (P02866 whole entry, looked up): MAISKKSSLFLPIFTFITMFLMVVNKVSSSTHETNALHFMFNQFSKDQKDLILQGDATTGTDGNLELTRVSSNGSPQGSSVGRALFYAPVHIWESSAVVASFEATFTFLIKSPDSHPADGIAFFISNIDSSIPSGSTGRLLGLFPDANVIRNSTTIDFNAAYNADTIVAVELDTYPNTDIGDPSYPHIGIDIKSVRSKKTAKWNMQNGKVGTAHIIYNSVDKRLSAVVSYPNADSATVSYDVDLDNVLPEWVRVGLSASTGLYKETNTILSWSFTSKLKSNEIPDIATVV
# Chain of Torsin-1A-interacting protein 1 (Homo sapiens) (Q5JTV8 whole entry, looked up): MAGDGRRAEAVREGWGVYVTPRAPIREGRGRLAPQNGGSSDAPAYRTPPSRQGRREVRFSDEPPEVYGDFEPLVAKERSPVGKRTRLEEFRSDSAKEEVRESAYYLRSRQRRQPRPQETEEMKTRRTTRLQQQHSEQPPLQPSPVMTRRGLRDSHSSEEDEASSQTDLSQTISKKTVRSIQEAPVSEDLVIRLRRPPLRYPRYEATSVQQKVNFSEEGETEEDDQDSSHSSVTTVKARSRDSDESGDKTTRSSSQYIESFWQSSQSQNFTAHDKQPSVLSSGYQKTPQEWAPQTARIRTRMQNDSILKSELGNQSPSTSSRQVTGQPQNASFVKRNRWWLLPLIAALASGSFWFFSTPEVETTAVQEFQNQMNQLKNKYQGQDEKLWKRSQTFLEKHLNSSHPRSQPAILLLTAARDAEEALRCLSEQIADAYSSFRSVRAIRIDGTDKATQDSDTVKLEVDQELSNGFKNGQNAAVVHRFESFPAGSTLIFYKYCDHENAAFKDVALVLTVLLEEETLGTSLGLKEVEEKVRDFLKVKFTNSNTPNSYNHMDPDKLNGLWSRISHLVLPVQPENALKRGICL
# Chain of Albumin (Bos taurus) (P02769 whole entry, looked up): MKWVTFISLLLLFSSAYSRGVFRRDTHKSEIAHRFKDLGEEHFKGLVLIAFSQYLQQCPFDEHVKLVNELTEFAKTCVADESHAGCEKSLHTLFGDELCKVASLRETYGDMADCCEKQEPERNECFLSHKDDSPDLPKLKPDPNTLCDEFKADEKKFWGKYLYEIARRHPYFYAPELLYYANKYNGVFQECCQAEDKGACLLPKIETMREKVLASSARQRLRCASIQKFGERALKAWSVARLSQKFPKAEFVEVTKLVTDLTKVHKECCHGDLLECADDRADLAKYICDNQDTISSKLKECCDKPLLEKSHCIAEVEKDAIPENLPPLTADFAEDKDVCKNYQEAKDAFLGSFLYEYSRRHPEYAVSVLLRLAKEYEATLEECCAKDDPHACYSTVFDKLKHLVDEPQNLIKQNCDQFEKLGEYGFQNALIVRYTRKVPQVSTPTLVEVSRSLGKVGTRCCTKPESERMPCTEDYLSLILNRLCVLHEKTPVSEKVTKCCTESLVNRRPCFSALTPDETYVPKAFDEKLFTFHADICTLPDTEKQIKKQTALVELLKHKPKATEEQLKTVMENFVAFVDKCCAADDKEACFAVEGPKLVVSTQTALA
# Chain of Alpha-bungarotoxin (Bungarus multicinctus) (P60615 whole entry, looked up): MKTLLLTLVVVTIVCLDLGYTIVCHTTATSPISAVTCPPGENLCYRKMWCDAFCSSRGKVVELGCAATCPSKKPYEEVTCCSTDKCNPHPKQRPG
# Chain of Left-right determination factor 2 (Homo sapiens) (O00292 whole entry, looked up): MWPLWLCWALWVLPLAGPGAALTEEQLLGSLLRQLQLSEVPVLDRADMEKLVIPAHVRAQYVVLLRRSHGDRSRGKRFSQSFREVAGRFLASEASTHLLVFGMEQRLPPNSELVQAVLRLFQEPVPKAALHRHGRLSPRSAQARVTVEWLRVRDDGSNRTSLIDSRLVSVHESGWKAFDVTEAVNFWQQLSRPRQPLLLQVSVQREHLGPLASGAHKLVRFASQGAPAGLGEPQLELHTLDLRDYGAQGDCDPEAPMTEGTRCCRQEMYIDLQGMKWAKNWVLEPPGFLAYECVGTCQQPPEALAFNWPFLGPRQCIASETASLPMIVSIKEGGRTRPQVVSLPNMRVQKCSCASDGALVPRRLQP
Structure (SMILES),composite z-score [1],z-score [2],composite z-score [3],composite z-score [4],composite z-score [5],composite z-score [6],composite z-score [7],composite z-score [8],composite z-score [9],composite z-score [10],composite z-score (Albumin (Bos taurus)),composite Z-score [11],composite z-score [12],composite z-score [13],composite z-score [14],composite z-score [15],composite z-score [16],composite z-score (Sam68 (KHDRBS1)),composite z-score [17],composite z-score [18]
COC(=O)[C@@]1(Cc2ccccc2)[C@H]2c3cc(C(=O)N(C)C)[nH]c3C[C@H]2CN1C(=O)c1ccccc1,-0.452,-0.454,-0.476,0.157,0.136,0.0037,0.333,0.629,0.533,-0.0856,0.772,-0.0667 (inactive),-0.0017,-0.0193,0.896,-0.0769,0.0772,-1.41,-0.219,-0.394
C[C@H]1O[C@H]2C3=C(C(=O)[C@@H]4O[C@@H]4[C@@H]3O)[C@@H]1[C@@H]1[C@@H](C)OC=C3[C@@H](O)[C@H]4O[C@H]4C(=O)[C@]312,-1.18,-2.57,-0.107,-0.806,-0.447,-0.125,-0.0553,-0.252,-0.404,0.411,0.664,0.19 (inactive),-0.0947,-0.125,0.26,-0.393,-0.494,-1.77,-0.0769,-1.83
C[C@@H]1OC=C2[C@@H](O)[C@H]3O[C@H]3C(=O)[C@]23[C@H]1[C@H]1C2=C([C@@H](O)[C@H]4O[C@H]4C2=O)[C@@H]3O[C@@H]1C,-2.16,-1.29,0.425,-1.11,-0.718,-0.224,-0.2,-0.244,0.0387,-0.244,-0.745,0.278 (inactive),-0.063,-0.147,-0.355,-0.934,-0.266,-1.86,0.584,-0.66
COC(=O)C1(C)C=C2C(=C(C)C(=O)C2C)CN1 (stereo unspecified),-0.131,-0.0365,-0.412,-0.423,0.0902,-0.113,0.381,1.48,1.18,-0.313,0.395,0.727 (inactive),-0.219,0.0145,0.917,2.82,1.46,-0.326,-0.471,-2.16
COC(=O)[C@H]1[C@@H](O)[C@@]2(O)c3c(OC)cc(OC)cc3O[C@@]2(c2ccc(OC)cc2)[C@@H]1c1ccccc1,0.828,1.91,0.473,0.371,-0.402,-0.0606,0.0684,0.117,0.537,0.611,0.0007,-0.619 (inactive),-0.101,-0.0439,-0.0268,0.309,0.413,0.34,0.671,0.37
OCc1ccc(C2=CC(c3cccs3)N(Cc3cccc(OC(F)(F)F)c3)CC2)cc1 (stereo unspecified),-0.307,-1.07,0.198,-0.573,-0.411,-0.091,-0.138,-0.244,0.221,0.934,0.343,-0.375 (inactive),-0.0596,-0.115,0.197,0.609,-0.368,0.277,0.396,-0.426
CN1CCC(c2ccc(CO)cc2)=CC1C1CC1 (stereo unspecified),0.0996,-0.954,0.163,-0.257,-0.691,-0.208,-0.0474,-0.198,-0.0443,0.0005,-1.02,-0.557 (inactive),0.0357,-0.192,-0.0046,-0.106,-0.334,-0.172,0.0276,0.28
COC(=O)[C@H]1[C@H](c2ccccc2)C(=O)[C@]2(O)c3ccccc3O[C@@]12c1ccccc1,0.304,0.0741,0.832,0.384,-0.0524,-0.131,0.0048,-0.293,0.106,0.0914,0.394,0.311 (inactive),0.0833,-0.199,-0.132,0.0246,-0.0474,0.198,0.263,0.711
COc1cc2c(cc1O)C=[N+](C)CC2,-2.1,-0.0523,-0.0898,-0.683,-0.399,-0.15,-0.138,-0.436,-0.347,-0.596,0.502,-0.296 (inactive),-0.0377,-0.133,0.329,-0.4,-0.93,-1.67,0.185,-1.48
C=C1C=C(Br)C2(OCCCO2)[C@H]2OC12 (stereo partly specified),,,,,,,,,,-0.206,,,,,,,,,,
CCOC(=O)[C@H]1CC=C2C(=O)Oc3ccccc3[C@@H]21,0.252,-1.93,-0.562,-0.229,-0.42,-0.129,-0.366,0.356,-1.28,-0.0764,0.445,-0.123 (inactive),-0.126,-0.162,0.568,0.468,1.3,-0.491,-0.94,0.122
CCCC=C(CCC)[C@@H](NP(=O)(c1ccccc1)c1ccccc1)c1ccccc1,1.28,-1.39,0.943,1.94,0.42,0.208,-0.106,-0.519,0.275,0.44,0.377,0.655 (inactive),0.0873,-0.053,-0.0222,0.122,-0.264,0.986,-0.141,1.07
C=C(CC1(CNP(=O)(c2ccccc2)c2ccccc2)CC1)c1ccccc1,-0.872,-1,0.165,1.22,0.442,0.0597,-0.273,1.01,0.836,-0.108,0.44,-0.0318 (inactive),0.179,0.0312,0.809,1.2,0.399,-0.975,-0.754,-0.139
C[C@@H]1Cc2c(cnc3c2CN(C)CC3)CO1,-1.58,-0.491,0.894,-1.33,-0.882,-0.0221,0.149,-0.0689,-0.217,-0.138,-0.537,0.266 (inactive),-0.0902,-0.111,-0.0903,0.233,-0.268,-0.512,0.975,-1.28
COc1cc2c(cc1O)C(C)N(C)CC2 (stereo unspecified),-1.75,0.569,-0.603,1.58,1.24,0.0017,-0.0769,-0.343,0.0049,-0.613,0.122,0.104 (inactive),-0.0967,-0.0877,0.545,0.594,0.209,-1.24,-0.432,0.519
CCc1cc2c(nc1CC)CCN(CCC(C)=NOC)C2,0.711,-1.06,0.802,-0.47,0.107,0.0375,-0.117,-0.148,1,-0.0978,0.802,0.154 (inactive),0.256,-0.0028,0.639,0.45,1.21,0.92,0.639,-0.426
O=P(c1ccccc1)(c1ccccc1)N1CC2(CC2)CC(O)(c2ccccc2)C1 (stereo unspecified),1.04,-1.06,-1.1,1.04,1.08,0.435,-0.0553,1.6,1.58,0.41,0.498,0.284 (inactive),0.392,0.193,0.835,3.3,1.19,0.584,-0.31,0.462
